Measurements from PubChem BioAssay (NCI).
This is part of a sample that, as a whole, favours compounds with a hit. Of some 83,000 tested, about 20% had one in any assay.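 48-hour exposure, single concentration, 96-well plates; percent growth endpoint where 0 means no net growth. Active: below 10.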 Unmarked numbers belong to inactive results.

System: OVCAR-8 ovarian
Assay: NCI-60 one-dose screen, 48 h (100 = growth as untreated, 0 = no growth, -100 = all killed)
Conditions: 10 µM unless noted

| SMILES | growth [%] |
| --- | --- |
| Cc1ccc(S(=O)(=O)N(CCC(=O)O)c2ccccc2)cc1 | 101 |
| Nc1ncc(-c2ccc3ncnc(N4CCc5cc(F)c(Cl)cc54)c3c2)cc1C(F)(F)F | 33.1 |
| OC1CSSC1Cn1cnc2c(Nc3ccc(F)c(Cl)c3)ncnc21 (stereo unspecified) | 96.5 |
| COc1cc2c(c(OC)c1OC)C(=O)CC(c1cccc(C(=O)Nc3ccc(Br)cc3)c1)O2 (stereo unspecified) | 47.1 |

System: OVCAR-5 ovarian
Assay: as above
Conditions: 10 µM unless noted

| SMILES | growth [%] |
| --- | --- |
| C=C(C)[C@@H]1CC[C@]2(COC(=O)c3cccnc3)CC[C@]3(C)[C@H](CC[C@@H]4[C@@]5(C)CCCN(C(=O)c6cccnc6)C(C)(C)[C@@H]5CC[C@]43C)[C@@H]12 | 53.9 |
| C=C1C(=O)O[C@H]2[C@H]1CC/C(CNC(=O)/C=C/c1cc(OC)c(OC)c(OC)c1)=C\CC[C@@]1(C)O[C@@H]21 | 15.9 |
| O=S(=O)(c1ccc(NCSc2nc3ccccc3s2)cc1)c1ccc(NCSc2nc3ccccc3s2)cc1 | 107 |
| COc1ccc(S(=O)(=O)Oc2ccc(-c3sc4cc(OS(=O)(=O)c5ccc(OC)cc5)ccc4c3C(=O)c3ccc(OCCN4CCCCC4)cc3)cc2)cc1 | 95.7 |
| Nc1nc(N)c2c(n1)NC(c1cccc(Nc3ccnc4cc(C(F)(F)F)ccc34)c1)CC(c1ccc(Cl)cc1)=N2 (stereo unspecified) | 105 |
| COC(=O)[C@H]1Cc2c([nH]c3ccccc23)[C@H](c2ccc3c(c2)OCO3)N1 | 100 |
| [2H]C([2H])([2H])Oc1c(F)cccc1/C=C/C(=O)/C=C(O)/C=C/c1cccc(F)c1OC([2H])([2H])[2H] | 104 |
